Here are results for 8 compounds from PubChem BioAssay (NCI).

Compounds without any hit were thinned out: in the full panel of roughly 83,000, 20% have a hit.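 Step 1: grow cells in 96-well plates. Step 2: add test compound at a single concentration. Step 3: incubate 48 h. Step 4: record percent growth.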 A number with no mark means an inactive call. Activity calls are given as the source filed them. Rule for the calls: active = growth percent below 10; inactive = the rest.

Among the test systems are HCT-15 colon; HT29 colon; SNB-75 CNS; SNB-19 CNS; U251 CNS; PC-3 prostate; SK-MEL-5 melanoma; UACC-62 melanoma; LOX IMVI melanoma; SK-MEL-28 melanoma; SK-MEL-2 melanoma; EKVX NSCLC; SN12C renal; UO-31 renal; TK-10 renal; ACHN renal; CAKI-1 renal; A498 renal; CCRF-CEM leukemia; MOLT-4 leukemia.
What all share (assay): NCI-60 one-dose screen, 48 h (100 = growth as untreated, 0 = no growth, -100 = all killed)
Holding throughout (settings): 10 µM unless noted

Turning to `COC(=O)CCCCCCN=Cc1c(O)c(O)c(C(C)C)c2cc(C)c(-c3c(C)cc4c(C(C)C)c(O)c(O)c(C=NCCCCCCC(=O)OC)c4c3O)c(O)c12`, the growth is 13.1% in the experiment on HCT-15 colon; 6.88% (active) in the experiment with HT29 colon; 59.4% in the experiment on SNB-75 CNS; 17.6% with SNB-19 CNS; 11.5% in the experiment with U251 CNS; 16% with PC-3 prostate. Further, the growth in the experiment with SK-MEL-5 melanoma was 43.4%; in the experiment on UACC-62 melanoma, 17.7%; in the experiment with LOX IMVI melanoma, 21.4%; in the experiment with SK-MEL-28 melanoma, 36.1%; in the experiment on SK-MEL-2 melanoma it was 24.7%; in the experiment with EKVX NSCLC it was 23.9%. Besides, the growth in the experiment on SN12C renal is 22.8%; with UO-31 renal, 21.8%; with TK-10 renal it was 12.4%; in the experiment with ACHN renal it was 21.6%; in the experiment with CAKI-1 renal it was 65.4%; with A498 renal it was 46.1%. Moreover, the growth in the experiment on CCRF-CEM leukemia is 16.1%.
As to `NC(C(=O)O)C(O)c1ccc(OCc2ccccc2)c(OCc2ccccc2)c1` (stereo unspecified), the growth in the experiment on HCT-15 colon was 97.6%; in the experiment with HT29 colon it was 97.3%; in the experiment with SNB-75 CNS it was 77.6%; in the experiment with SNB-19 CNS it was 97.1%; in the experiment with U251 CNS, 91%; with PC-3 prostate, 89.1%. Further, the growth in the experiment with SK-MEL-5 melanoma is 103%; with UACC-62 melanoma it was 97.8%; in the experiment on LOX IMVI melanoma, 99.1%; in the experiment with SK-MEL-28 melanoma, 110%; with SK-MEL-2 melanoma it was 104%; in the experiment with EKVX NSCLC, 104%. Also, the growth is 107% in the experiment on SN12C renal; 92.1% in the experiment on UO-31 renal; 104% in the experiment on TK-10 renal; 101% in the experiment on ACHN renal; 93.3% in the experiment with CAKI-1 renal; 85.3% with A498 renal. In addition, in the experiment with CCRF-CEM leukemia, the growth was 94.6%.
Regarding `CCC(=O)Nc1ccccc1C#C/C=C\C#Cc1ccccc1SC`, the growth in the experiment on HCT-15 colon is 43.9%; with HT29 colon, 29.6%; in the experiment with SNB-75 CNS, 60.6%; with SNB-19 CNS it was 79.3%; with U251 CNS, 48.9%; in the experiment with PC-3 prostate it was 51.9%. Also, the growth in the experiment with SK-MEL-5 melanoma is 23.8%; in the experiment on UACC-62 melanoma it was 40.1%; in the experiment on LOX IMVI melanoma, 57.9%; in the experiment with SK-MEL-28 melanoma it was 81.2%; in the experiment with SK-MEL-2 melanoma, 28%; in the experiment on EKVX NSCLC it was 65.6%. In addition, the growth was 82.1% with SN12C renal; 21.5% in the experiment with UO-31 renal; 71.5% in the experiment on TK-10 renal; 77.7% with ACHN renal; 70.6% in the experiment with CAKI-1 renal; 59.9% in the experiment on A498 renal. Also, in the experiment on CCRF-CEM leukemia, the growth was 26.9%.
On to `O=C(CNC(=O)c1cccc2ccccc12)Nc1ccccc1Oc1ccccc1`, for which the growth with HCT-15 colon is 8.09% (active); with HT29 colon it was 1.97% (active); with SNB-75 CNS it was 38.9%; in the experiment on SNB-19 CNS, 33.8%; in the experiment with U251 CNS, 11.5%; with PC-3 prostate, 2.31% (active). The growth in the experiment on SK-MEL-5 melanoma is -33.1% (active); in the experiment with UACC-62 melanoma it was 21.3%; in the experiment on LOX IMVI melanoma, 15.5%; in the experiment with SK-MEL-28 melanoma, 57.8%; in the experiment on SK-MEL-2 melanoma, 34.8%; in the experiment with EKVX NSCLC it was 26.3%. For the same compound, the growth is 21.8% with SN12C renal; 33.8% in the experiment on UO-31 renal; 19.8% with TK-10 renal; 29.9% in the experiment on ACHN renal; 31.6% in the experiment on CAKI-1 renal; -14.9% (active) in the experiment with A498 renal. Moreover, the growth was 18.3% with CCRF-CEM leukemia and 24.2% with MOLT-4 leukemia.
For the compound `CCc1c(C(=O)Nc2ccc3ccccc3c2)[nH]c(C)c1C(C)=O`, the growth with HCT-15 colon was 79.1%; in the experiment on HT29 colon it was 93.7%; in the experiment on SNB-75 CNS, 84.4%; with SNB-19 CNS, 110%; in the experiment with U251 CNS, 98.3%; with PC-3 prostate, 74%. The growth with SK-MEL-5 melanoma was 77.4%; in the experiment on UACC-62 melanoma it was 87.2%; in the experiment with LOX IMVI melanoma, 96.3%; in the experiment with SK-MEL-28 melanoma, 97.8%; in the experiment with SK-MEL-2 melanoma, 87.9%; in the experiment on EKVX NSCLC, 84.3%. Moreover, the growth is 96.6% in the experiment with SN12C renal; 86.8% in the experiment on UO-31 renal; 99.8% in the experiment with TK-10 renal; 98.6% in the experiment on ACHN renal; 86.4% with CAKI-1 renal; 80.2% with A498 renal. Besides, the growth in the experiment with CCRF-CEM leukemia is 96.1%; in the experiment with MOLT-4 leukemia it was 68.5%.
`C=CCc1cc(Cl)cc2c(OC(C)=O)c(C(C)=O)c(-c3ccccc3)nc12`: the growth in the experiment with HCT-15 colon was 108%; in the experiment on HT29 colon it was 112%; in the experiment on SNB-75 CNS, 85.6%; in the experiment with SNB-19 CNS, 112%; in the experiment on U251 CNS, 105%; in the experiment on PC-3 prostate, 96%. Also, the growth was 105% in the experiment on SK-MEL-5 melanoma; 101% in the experiment with UACC-62 melanoma; 97.3% with LOX IMVI melanoma; 116% with SK-MEL-28 melanoma; 112% with SK-MEL-2 melanoma; 75.5% in the experiment with EKVX NSCLC. For the same compound, the growth was 99.5% with SN12C renal; 78.2% with UO-31 renal; 114% in the experiment on TK-10 renal; 102% with ACHN renal; 87.5% in the experiment on CAKI-1 renal; 110% with A498 renal. Besides, the growth is 104% in the experiment with CCRF-CEM leukemia and 101% in the experiment on MOLT-4 leukemia.
In the case of `O=S(=O)(NCCNc1cc(-c2cn(-c3ccccc3)nc2-c2ccccc2)ccn1)c1ccc(F)cc1`, the growth with HCT-15 colon was 74.2%; with HT29 colon, 88.3%; in the experiment on SNB-75 CNS, 77.4%; in the experiment with SNB-19 CNS, 92.5%; with U251 CNS, 72.7%; with PC-3 prostate it was 47.6%. The growth was 68.9% in the experiment on SK-MEL-5 melanoma; 89.4% in the experiment on UACC-62 melanoma; 78.5% in the experiment on LOX IMVI melanoma; 104% in the experiment on SK-MEL-28 melanoma; 108% in the experiment with SK-MEL-2 melanoma; 71.3% in the experiment on EKVX NSCLC. The growth in the experiment with SN12C renal is 92.8%; in the experiment with UO-31 renal, 60.7%; in the experiment on TK-10 renal, 114%; in the experiment with ACHN renal, 93%; with CAKI-1 renal it was 66.1%; with A498 renal, 83.8%. Further, the growth in the experiment with CCRF-CEM leukemia was 83.4%; with MOLT-4 leukemia, 70.1%.
Take `O=c1cc(C2NCCc3c2[nH]c2ccccc32)c2c(ccc3ccccc32)o1` (stereo unspecified): the growth was 44.5% with HCT-15 colon; 56.2% in the experiment with HT29 colon; 51.6% with SNB-75 CNS; 88.3% in the experiment with SNB-19 CNS; 66.1% in the experiment with U251 CNS; 56% in the experiment with PC-3 prostate. The growth was 76.4% in the experiment on SK-MEL-5 melanoma; 48.7% in the experiment with UACC-62 melanoma; 36.8% with LOX IMVI melanoma; 92.7% in the experiment on SK-MEL-28 melanoma; 36.2% with SK-MEL-2 melanoma; 75.3% with EKVX NSCLC. For the same compound, the growth in the experiment with SN12C renal was 87.5%; in the experiment on UO-31 renal it was 26.2%; with TK-10 renal, 71.7%; in the experiment with ACHN renal, 31.7%; in the experiment with CAKI-1 renal it was 15.5%; in the experiment on A498 renal it was 46.3%. For the same compound, the growth with CCRF-CEM leukemia was 77.8%.
